PubChem BioAssay

Key:
[1] = tested on: Human papillomavirus type 1a protein E7 (residues 44-93); experiment: small molecules binding HPV E7 44-93 – biochemical, small-molecule microarray, residues 44-93, 635 nm fluorescence, primary screen (AID 1108); conditions: fluorescence 635 nm, higher = more signal;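 further: E7 fragment applied at 1 µg/mL in TBST for 1 h at 4 C; score combines spot fluorescence with its signal to noise ratio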
[2] = hepatitis C replication reporter changes, two-sided – Huh7 cells, luciferase reporter, HCV replication inhibitor project, primary screen (AID 1109); conditions: Huh7 HCV replicon luciferase reporter, 48 h; higher = more signal;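 further: huh7 hepatoma cells harbouring a luciferase neomycin HCV replicon reporter; luciferase luminescence as measure of HCV replicon replication; test concentration not given here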
[3] = target: Left-right determination factor 2 (Homo sapiens) (UniProt O00292); experiment: small molecules binding LEFTY2 protein – biochemical, small-molecule microarray, 635 nm fluorescence scan, primary screen (AID 1110); conditions: higher = more signal
[4] = target: Calmodulin-1 (Homo sapiens) (UniProt P0DP23); experiment: small molecules binding calmodulin-1 with EGTA – biochemical, small-molecule microarray, Cy5-labelled CALM1, profiling panel (AID 1111); conditions: Cy5-CALM1 binding fluorescence, higher = more signal;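 further: labelled calmodulin applied in Tris saline Tween buffer holding calcium plus EGTA and DTT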
[5] = target: Calmodulin-1 (Homo sapiens) (UniProt P0DP23); experiment: small molecules binding Ca-loaded calmodulin-1 – biochemical, small-molecule microarray, Cy5-labelled CALM1, plus calcium, artefact control for SMM control-protein annotation, profiling panel (AID 1112); conditions: Cy5-CALM1 binding fluorescence, higher = more signal;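 further: score merges spot fluorescence with signal to noise from triplicate slides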
[6] = probe aWnt5a binding to arrayed compounds – biochemical, biotinylated probe, 635/667 nm fluorescence, primary screen (AID 1113); conditions: small-molecule microarray, higher = more signal;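 further: score merges 667 nm fluorescence intensity with signal-to-noise per printed feature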
[7] = probe aShh binding to arrayed compounds – biochemical, biotinylated probe, 635/667 nm fluorescence, primary screen (AID 1114); conditions: small-molecule microarray, higher = more signal;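 further: probe is biotin-labelled aShh protein from a stem cell growth factor screen; measures binding of labelled protein to compounds printed on the slide; score merges feature fluorescence at 667 nm with signal-to-noise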
[8] = probe aNog binding to arrayed compounds – biochemical, biotinylated probe, 635/667 nm fluorescence, primary screen (AID 1115); conditions: small-molecule microarray, higher = more signal;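 further: probe is biotinylated aNog protein used at 0.15 µg/mL for 1 h at 4 C; z-score combines 667 nm fluorescence of each spot with its signal to noise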
[9] = target: Torsin-1A-interacting protein 1 (Homo sapiens) (UniProt Q5JTV8); experiment: compound microarray binding of lysate hLAP1 – cell lysate, small-molecule microarray, COS7 lysate, 635/667 nm fluorescence, primary screen (AID 1116); conditions: 635 nm fluorescence, higher = more signal
[10] = target: Alpha-bungarotoxin (Bungarus multicinctus) (UniProt P60615); experiment: compounds binding labelled alpha-BTX control protein – biochemical, small-molecule microarray, Alexa647 label, 635/667 nm fluorescence, artefact control for SMM control protein annotation, profiling panel (AID 1117); conditions: alpha-BTX-A647 binding fluorescence, higher = more signal
Chain of Alpha-bungarotoxin (Bungarus multicinctus) (P60615 whole entry, looked up): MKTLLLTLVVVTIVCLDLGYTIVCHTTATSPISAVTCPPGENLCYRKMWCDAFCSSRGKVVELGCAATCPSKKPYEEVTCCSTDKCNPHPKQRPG

Chain of Torsin-1A-interacting protein 1 (Homo sapiens) (Q5JTV8 whole entry, looked up): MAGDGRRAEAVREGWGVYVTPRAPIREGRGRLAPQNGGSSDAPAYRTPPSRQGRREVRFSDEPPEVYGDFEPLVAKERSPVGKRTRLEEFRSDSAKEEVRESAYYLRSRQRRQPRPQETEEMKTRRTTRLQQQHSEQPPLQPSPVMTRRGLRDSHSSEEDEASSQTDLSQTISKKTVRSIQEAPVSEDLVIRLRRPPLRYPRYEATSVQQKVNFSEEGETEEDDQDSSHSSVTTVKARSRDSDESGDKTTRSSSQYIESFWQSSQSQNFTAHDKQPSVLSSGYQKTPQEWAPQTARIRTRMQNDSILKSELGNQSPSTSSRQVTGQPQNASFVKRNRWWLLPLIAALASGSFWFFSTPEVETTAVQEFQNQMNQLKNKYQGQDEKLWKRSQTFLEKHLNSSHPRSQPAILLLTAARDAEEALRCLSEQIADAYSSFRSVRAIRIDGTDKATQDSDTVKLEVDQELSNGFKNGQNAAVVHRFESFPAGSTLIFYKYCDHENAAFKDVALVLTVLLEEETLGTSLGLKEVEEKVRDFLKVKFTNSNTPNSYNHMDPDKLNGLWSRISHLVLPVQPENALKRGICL
Chain of Left-right determination factor 2 (Homo sapiens) (O00292 whole entry, looked up): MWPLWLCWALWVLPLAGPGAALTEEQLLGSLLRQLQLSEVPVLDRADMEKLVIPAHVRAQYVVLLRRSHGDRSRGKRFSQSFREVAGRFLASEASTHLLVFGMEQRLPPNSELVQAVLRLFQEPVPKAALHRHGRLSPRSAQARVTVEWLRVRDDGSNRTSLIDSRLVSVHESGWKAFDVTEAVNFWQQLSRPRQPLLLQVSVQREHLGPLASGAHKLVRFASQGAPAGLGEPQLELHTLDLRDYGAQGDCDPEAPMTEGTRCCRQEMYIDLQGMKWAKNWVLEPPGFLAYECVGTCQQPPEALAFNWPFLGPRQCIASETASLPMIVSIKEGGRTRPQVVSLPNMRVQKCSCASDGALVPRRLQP

Row | Structure (SMILES) | composite z-score [1] | z-score [2] | composite z-score [3] | composite z-score [4] | composite z-score [5] | composite z-score [6] | composite z-score [7] | composite z-score [8] | composite z-score [9] | composite z-score [10]
1 | C=CC[C@@]1(C(=O)N2CCCCC2)N=C(c2ccc(OCCCO)cc2)O[C@@H]1c1ccccc1N=[N+]=[N-] | 1.46 | -1.62 | 0.227 | 1.27 | 0.613 | 0.0472 | 0.214 | 1.54 | 1.05 | 2.11
2 | CC(C)[Si](C#CCCCC#N)(O[C@H](c1ccccc1)c1cn(Cc2cccc(Cl)c2)nn1)C(C)C | 1.31 | -1.7 | 0.634 | -0.412 | -0.745 | -0.0977 | -0.0553 | -0.467 | 0.423 | -0.0534
3 | CO[C@H]1O[C@H](CO)[C@@H](OC(=O)Nc2ccc(Oc3ccccc3)cc2)[C@H](OC(=O)Nc2ccc3c(c2)OCO3)[C@@H]1OC(=O)Nc1ccc2c(c1)OCO2 | 0.794 | 0.166 | 0.627 | 1.15 | -0.23 | 0.0374 | 0.246 | 0.565 | 1.37 | 1.26
4 | C=C(C)[C@@H]1CC=C(C(O)C2C=CC3C(=O)NC(=O)C3N2Nc2ccc(Cl)cc2Cl)CC1 (stereo not given in full) | 0.762 | -0.537 | 0.216 | 2.19 | 1.21 | 0.0328 | -0.0271 | 1.61 | 0.584 | 2.26
5 | CCCCC(=C=CC[C@@H](O)c1cccc(OCCO)c1)C[C@@H](O)c1ccccn1 | 1.35 | -0.617 | 0.229 | 1.16 | -0.946 | -0.0735 | -0.0553 | 0.144 | 1.25 | 1.16
6 | O=C(CS)NCCCCCNC(=O)[C@@H]1C[C@@H]2C(=O)NCC(=O)N2[C@@H]1c1cccc(OCCO)c1 | 0.275 | -0.125 | 0.387 | 0.129 | -0.193 | -0.16 | -0.197 | -0.137 | 0.635 | -0.315
7 | O=C(O)[C@H]1C[C@H]2C(=O)N3CCC[C@H]3C(=O)N2[C@H]1c1ccc(O)cc1 | -0.124 | 0.253 | -2.21 | -0.342 | 0.123 | -0.202 | -0.348 | -0.216 | 0.319 | -1.55
8 | CCOC(=O)C1=C[C@@H](C(C)C)N(S(=O)(=O)c2ccc(C)cc2)[C@H]1c1ccccc1F | 1.34 | -2.04 | 0.605 | 1.74 | 0.0462 | -0.001 | 0.116 | 0.541 | 1.08 | 1.39
9 | CCOC(=O)C[C@H]1[C@H](OC(=O)c2ccc(-c3ccccc3)cc2)[C@@H](NC(=O)c2ccccc2)c2cc(OCCCO)ccc2N1C(=O)Cc1ccc(OC)cc1 | -0.149 | -1.41 | 0.199 | 0.594 | 0.534 | -0.1 | -0.147 | -0.18 | 0.328 | 0.281
10 | C=CC[C@]1(C(N)=O)COC(c2ccc(OCCCO)cc2)=N1 | -0.287 | -0.243 | 0.237 | -0.257 | -0.296 | -0.0899 | -0.0793 | 0.0519 | 0.837 | 1.37
11 | CN(C)CCCCNC(=O)[C@@H]1C[C@@H]2C(=O)N[C@@H](CCCCN)C(=O)N2[C@@H]1c1ccc(O)cc1 | 0.0215 | -1.04 | 0.886 | 1.53 | -0.288 | 0.0725 | 0.213 | 0.654 | 0.677 | 1.36
12 | O=C1NC(=O)C2C1C=CC(C(O)C=Cc1ccc([N+](=O)[O-])cc1)N2Nc1ccc(Cl)cc1Cl (stereo not given) | 0.0788 | 0.498 | 0.0391 | 2.14 | 0.713 | -0.031 | 0.317 | 0.0884 | 1.52 | 1.49
13 | O=C1OCC=C[C@H]2OC34C=CCN(CCN5CCOCC5)C(=O)[C@H]3N(CCO)C(=O)[C@@H]4[C@@H]12 (stereo not given in full) | 0.259 | 0.289 | -0.0919 | -0.571 | -0.932 | -0.223 | -0.321 | -0.384 | 0.0486 | -0.283
14 | C[N+](C)(C)CCCC[C@@H]1NC(=O)[C@@H]2C[C@H](C(=O)NCCCCCN)[C@H](c3ccc(O)cc3)N2C1=O | 1.34 | 0.0633 | 1.24 | 2.08 | 1.12 | 0.0775 | -0.167 | 1.57 | 1.29 | 2.13
15 | CCCC(=O)N(CCc1c[nH]c2ccccc12)[C@@H]1CC(C(=O)NCCO)=C[C@H](Oc2c(I)cc(CO)cc2OC)[C@H]1O | 0.434 | 0.354 | 0.362 | -0.0781 | -0.36 | -0.129 | -0.221 | -0.234 | 0.0957 | -0.0162
16 | COC(=O)[C@@]1(Cc2ccc(OC)cc2)[C@H]2c3cc(C(=O)N4CCCC4)n(CCc4ccc(O)c(O)c4)c3C[C@H]2CN1C(=O)c1ccccc1 | -1.4 | -1.1 | -0.618 | 1.39 | 0.679 | -0.0057 | -0.0977 | 1.12 | 2.24 | 0.0407
17 | CCOC(=O)C1=CC[C@H]2C(=O)N(c3ccccc3)C(=O)[C@@H]12 | 1.51 | -1.36 | 0.791 | 0.802 | -0.513 | 0.027 | -0.0793 | 1.15 | 1.14 | 0.203
18 | C#CCOc1ccc(C[C@@H](C(=O)OC)N(CC#C)[C@@H](/C=C/C2CC2)[C@H](O)Cc2ccccc2)cc1 | -0.802 | -2.06 | -0.336 | -1.1 | -1.69 | -0.2 | -0.221 | -0.337 | 0.255 | -0.335
